Compound activity: PubChem, University of Kansas High Throughput Screening Laboratory
This is a sample that favours compounds with a hit; in the whole collection about 3.5% have one here.
mHTT CaM bind = inhibitors of human mutant huntingtin-calmodulin interaction | P42858 | AlphaScreen His-mHTT/GST-CaM binding, luminescence | inhibition, % at 15 µM | 3.6% of 190,000 active;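 note: 0% = both proteins with DMSO and 100% = one protein alone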
Pf apPOL block = Pf-apPOL DNA polymerase inhibition; 0.25% of 210,000 active; Recombinant Pf-apPOL, molecular beacon fluorescence, 1.5 h; inhibition, % at 10 µM
* = called active by the depositor; x = no result shown; ! = a repeat was not active. Cut-off read from the data, not from the text of the source: active = inhibition above about 50%; inactive = the rest.

SMILES	mHTT CaM bind	Pf apPOL block
Clc1ccc(OCCn2cnc3ccccc32)c(Cl)c1	0	-6
O=C(CSc1nc2ccccc2o1)N1CCN(c2ncccn2)CC1	-11	-10
Cc1ccccc1S(=O)(=O)N1CCc2c(c(COCc3ccccc3)nn2C)C1	60*	3
CCN1C(=O)Cc2ccccc2C1C(=O)NCc1cccc(OC)c1OC (stereo unspecified)	1	-2
COc1cc(C=C2SC(=S)N(c3ccc(C(=O)O)c(O)c3)C2=O)cc(OC)c1OC	1	-7
O=c1ccc(-c2ccc(F)cc2)nn1CCc1nc(-c2ccccc2Cl)no1	-6	-5
O=C(Nc1cc(Cl)c(Cl)cc1Cl)c1ccccc1Cl	-16	11
O=c1c(-c2ccccc2)coc2c3c(ccc12)OCN(C1CCCCC1)C3	12	5
O=C1S/C(=C\c2ccc(F)cc2)C(=O)N1CNc1ccccc1	57*	-2
CC1CCN(c2nnc(C(=O)NCc3ccccn3)c3ccccc23)CC1	36	-6
CCc1cccc(CC)c1NC(=O)CN1C(=O)C2C3C=CC(C3)C2C1=O (stereo unspecified)	-2	-1
O=S(=O)(Cc1ccccc1)N1CCC(Oc2cccc(C(F)(F)F)c2)CC1	-25	-8
CC(C)c1ccc2c(c1)CCC1C(C)(CNC(=O)C=CC(=O)O)CCCC21C (stereo unspecified)	x	-18
O=C(NC1CCCCC1)c1ccc(CS(=O)(=O)Cc2ccccc2Cl)o1	-3	-16
COc1cccc(CNC(=O)CCC(=O)N2CCCn3nc(C)cc32)c1OC	-9	-2
CC1=NOC(=O)/C1=C/c1ccccc1OCc1cccc(Cl)c1	55*	-2
C=CCNC(=O)c1n[nH]c2c1CN(C(=O)Cc1ccccc1F)CC2	26	-5
CCOc1nccnc1N1CCC(NC(=O)c2cccs2)C1 (stereo unspecified)	-4	-1
NC(=O)C1CCN(C(=O)C=CC(=O)O)CC1	x	-6
CC(C)CC1C(=O)N(Cc2cn(Cc3ccco3)nn2)CCS(=O)(=O)N1Cc1ccc(-c2cccc(CO)c2)cc1 (stereo unspecified)	59*	10
Cc1ccc(NC(=S)Nc2ccc(C)c(Cl)c2)cc1Cl	x	-6
N=C1N=NC(c2ccccc2)=CS/C1=C\c1ccc(F)cc1	59*	2
CCn1cc(-c2nc(C(=O)N3CCN(c4ccccc4)CC3)cs2)c2cccnc21	100*	-2
Cc1ccc(C2=NN(C(=O)c3ccccc3Cl)C(O)(C(F)(F)F)C2)cc1 (stereo unspecified)	-1	0
O=C1/C(=C/c2cccnc2)CC/C1=C\c1cccnc1	4	1
SMILES	mHTT CaM bind	Pf apPOL block
O=[N+]([O-])c1cccc2c1NC(c1cccc(Cl)c1Cl)C1CC=CC21 (stereo unspecified)	73*	-3
COC(=O)c1ccc(NC(=O)C(=O)NCc2ccc3c(c2)OCO3)cc1	-12	-3
COc1cccc(C2CC(=O)Nc3cc(C)c(C)cc32)c1OC (stereo unspecified)	100*	-17
O=C(Nc1cnc(N2CCOCC2)nc1)c1ccccc1C(F)(F)F	0	0
COc1ccc(C2CC(O)(c3ccccc3)Oc3cc(OC)c(OC)c(OC)c32)cc1 (stereo unspecified)	86*	-2
CC(=O)Nc1ccc(-c2noc(C3CCCN(C(=O)c4cc5ccccc5[nH]4)C3)n2)cc1 (stereo unspecified)	-4	-2
O=[N+]([O-])c1ccc(N2CCCC2)cc1SCc1ccco1	7	-1
Cn1c(C2CCN(C(=O)COc3ccc(F)c(F)c3)C2)nc2ccncc21 (stereo unspecified)	3	2
COc1ccc(-c2oncc2-c2ccc3c(c2)OCCO3)c(O)c1	10	1
COc1ccccc1NC(=O)C(=O)NCc1cccc(C)c1	-9	-3
COc1ccccc1C(=O)N1CCN(c2cc(-c3cccnc3)[nH]n2)CC1	-3	-7
Cc1ccccc1-c1ccc(CN2C(C(C)C)C(=O)N(Cc3cn(CCC4OCCO4)nn3)CCS2(=O)=O)cc1 (stereo unspecified)	71*	-5
CCn1ncc2ccc(C(=O)NC)cc21	-5	-5
Cc1ccccc1NC(=O)N1CC=C(c2cn(C(C)C)c3ncccc23)CC1	27	-6
Cc1cccc(N2C(N)=C(C#N)C(c3cc(Br)cs3)C3=C2CCCC3=O)c1 (stereo unspecified)	51*	80*
CC(=O)c1c(-c2ccccc2)c2cc(Br)ccc2[nH]c1=O	58*	1
Cc1cc(C)c2c(N)c(C(=O)c3ccc(F)cc3)oc2n1	-2	0
COc1ccc(S(=O)(=O)Nc2cc3sc(=O)oc3c3ccccc23)cc1	100*	4
Cc1cccc(-c2noc(C3CCN(CC(=O)Nc4ccc(F)cc4Cl)CC3)n2)c1	-5	0
COc1ccc(C2SCCN2C(=O)c2cccc([N+](=O)[O-])c2C(=O)O)cc1Br (stereo unspecified)	0	-2
Cc1noc(C2CCCCN2CC(=O)NCc2cccs2)n1 (stereo unspecified)	-10	-6
O=C(NCCC1CCN(C(=O)NC2CCCCC2)CC1)C1CCCCC1	-9	-6
COc1cc(C(=O)Nc2ccc(C)cc2[N+](=O)[O-])c(Br)c(OC)c1OC	-4	0
CC(C)c1ccc(/C=C2\C(=O)Nc3ccc(F)cc32)cc1	100*	-8
O=C(c1cc2n(n1)CCCN(Cc1cccc(F)c1)C2=O)N1CCC2(CC1)OCCO2	-4	-4
SMILES	mHTT CaM bind	Pf apPOL block
COc1cc(O)c(C(CCN2CCN(c3ccccc3)CC2)c2cc(OC)c(OC)c(OC)c2)c(OC)c1 (stereo unspecified)	100*	-5
CCN(CC)S(=O)(=O)c1ccc(-c2csc(C)n2)s1	x	-8
CCOc1cc2c(cc1OCC)C(c1ccc(Cl)cc1)OC(=O)C2 (stereo unspecified)	7	0
O=C1Nc2ccc(F)cc2/C1=C/c1ccccc1F	21	-7
O=C(Cc1nc(-c2ccccn2)n[nH]1)NC1CCCC1	98*	-10
Cc1ccc(Cl)c2c1C(=O)c1ccccc1C2=O	49	0
COC(=O)c1ccc(C(=O)OC)c(NC(=O)N2CC3CCCN3c3ccccc32)c1 (stereo unspecified)	58*	0
COc1ccc(OC)c(C2C=C(Nc3ccccc3)C(=O)N2c2ccccc2)c1 (stereo unspecified)	5	-7
c1ccc(OCCOc2ccc(-c3cc(C4CCNCC4)[nH]n3)cc2)cc1	62*	8
CCOC1=NN(c2ccc([N+](=O)[O-])cc2)C(=O)/C1=C/c1ccccc1OCC	22	2
O=c1/c(=C/c2ccncc2)sc2n1CN(c1cccc(Br)c1)CN=2	17	-6
CCN(CC)C(=O)CNC(=O)c1nn(-c2ccc(OC)c(OC)c2)c(=O)c2ccccc12	9	-8
Clc1ccc(-c2csc(=Nc3ccccc3)n2CCCN2CCOCC2)cc1	98*	-6
COc1c(C(C)C)cc(NC(C)=O)cc1C(C)C	-1	-3
